Inconclusive results are not listed. Where a call stands in place of a potency, no number is given. Active and inactive are the calls of the source. Calls follow the shape of the full dose curve.

The first assay can be described thus: p53 small molecule agonists, cell-based qHTS assay with human liver microsomes (AID 1963577).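 Also: p53 response element beta-lactamase reporter cells with liver microsomes plus NADPH.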 Particulars: HCT-116 p53RE-bla with human liver microsomes, ratio, 16 h; series mostly up to 66 µM. The gist of the method:
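Reporter activation was measured by LiveBLAzer fluorescence intensity in p53RE-bla cells, which had been exposed to compounds for 16 h at 37 C alongside 0.5 mg/mL human liver microsomes and 0.5 mg/mL NADPH (final concentrations).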
A general note: qHTS replaces the single test concentration by a dilution series.
With `ClC(Cl)=C(c1ccc(Cl)cc1)c1ccc(Cl)cc1`, the Potency entry is “inactive”.
`ClCCN1CCOCC1`: the Potency entry is “inactive”.
Same read-out and setting: the same measure for `C1CCC2CCCCC2C1` (stereo not drawn): “inactive”; for `CC12CC1(C)C(=O)N(c1cc(Cl)cc(Cl)c1)C2=O` (stereo not drawn): “inactive”; for `ClCc1cccnc1`: “inactive”.
The same measure, in the same setting: to `CNC(=O)O/N=C/C(C)(C)S(C)=O` (stereo not drawn) belongs “inactive”; to `CN(C)C(=O)Nc1ccc(Cl)cc1`, “inactive”.
Same read-out and setting: to `Cc1ccccc1CCl` belongs “inactive”; to `CCOP(=S)(OCC)SCSc1cc(Cl)ccc1Cl`, “inactive”.
For the compound `Nc1c(Br)cc([N+](=O)[O-])cc1[N+](=O)[O-]`, the Potency result was “inactive”.
Turning to `COC[C@@H](NC(C)=O)C(=O)NCc1ccccc1`, the Potency result is “inactive”.
Consider `COc1cc(OC)nc(NC(=O)NS(=O)(=O)c2ncccc2C(=O)N(C)C)n1`, for which the Potency entry is “inactive”.
Regarding `OCC(Br)CBr` (stereo not drawn), the Potency result is “inactive”.
In the case of `c1ccc(C2CO2)cc1` (stereo not drawn), the Potency result was “inactive”.
Consider `CCN(C)N=O`, for which the Potency result is “inactive”.
`C=CC(=O)OCCO`: the Potency result was “inactive”.
On to `CCOP(OCC)OCC`, for which the Potency entry is “inactive”.
Turning to `CC(=O)C1CCOC1=O` (stereo not drawn), the Potency result is “inactive”.
For the compound `C#CCOC(=O)/C=C(C)/C=C/CC(C)CCCC(C)C` (stereo not drawn), the Potency result is “inactive”.
With `CCN(CC)C1CCCCC1`, the Potency entry is “inactive”.
Same read-out and setting: the same measure for `CCCCC(CC)COC(=O)c1ccc(C(=O)OCC(CC)CCCC)c(C(=O)OCC(CC)CCCC)c1` (stereo not drawn): “inactive”.
The same measure, in the same setting: the same measure for `O=C(CCl)CCl`: “inactive”.
Turning to `CCCCN=C=O`, the Potency result is “inactive”.
Turning to `COc1nc(NC(C)C)nc(NC(C)C)n1`, the Potency result is “inactive”.
Still for that read-out and setting: the same measure for `CCOc1cc(C=O)ccc1O`: “inactive”; for `Cl/C=C\CCl`: “inactive”; for `C=CC(=O)NC(C)(C)CC(C)=O`: “inactive”.
Take `Cc1ccc(N)cc1C`: the Potency result was “inactive”.
The same measure, in the same setting: the same measure for `CC(C)(Cl)Cl`: “inactive”; for `CCOS(C)(=O)=O`: “inactive”.
As to `O=C([O-])c1ccccn1.O=C([O-])c1ccccn1.O=C([O-])c1ccccn1.[Cr+3]`, the Potency result was “inactive”.
The same measure, in the same setting: to `BrCCc1ccccc1` belongs “inactive”; to `COCC(=O)N(c1c(C)cccc1C)[C@H](C)C(=O)OC`, “inactive”.
The same measure, in the same setting: the same measure for `CN(C)C(=O)C(c1ccccc1)c1ccccc1`: “inactive”.
Regarding `CN(CCCC(=O)c1cccnc1)N=O`, the Potency result was “inactive”.
On the same count and under the same terms, the same measure for `COC(=O)[C@@H](N)CCCN/C(N)=N/[N+](=O)[O-]`: “inactive”.
`CC[N+](=O)[O-]`: the Potency entry is “inactive”.
In the case of `CCCCCCC1CCOC1=O` (stereo not drawn), the Potency entry was “inactive”.
On the same count and under the same terms, the same measure for `O=[N+]([O-])c1ccccc1O`: “inactive”.

The next assay in a line: p53 small molecule agonists, cell-based qHTS assay with rat liver microsomes (AID 1963578). The conditions noted are these: HCT-116 p53RE-bla, beta-lactamase ratio, 16 h; series mostly up to 66 µM. The method, boiled down: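 Compound in DMSO added to p53RE-bla cells 5 h post-plating; rat microsomes/NADPH 0.5 mg/mL final; 16 h, 37 C; LiveBLAzer 2 h RT.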
In the case of `ClC(Cl)=C(c1ccc(Cl)cc1)c1ccc(Cl)cc1`, the Potency result was “inactive”.
The same measure, in the same setting: the same measure for `ClCCN1CCOCC1`: “inactive”; for `C1CCC2CCCCC2C1` (stereo not drawn): “inactive”.
Still for that read-out and setting: to `CC12CC1(C)C(=O)N(c1cc(Cl)cc(Cl)c1)C2=O` (stereo not drawn) belongs “inactive”; to `ClCc1cccnc1`, “inactive”; to `CNC(=O)O/N=C/C(C)(C)S(C)=O` (stereo not drawn), “inactive”.
Consider `CN(C)C(=O)Nc1ccc(Cl)cc1`, for which the Potency result was “inactive”.
As to `Cc1ccccc1CCl`, the Potency result is “inactive”.
The same measure, in the same setting: the same measure for `CCOP(=S)(OCC)SCSc1cc(Cl)ccc1Cl`: “inactive”.
Still for that read-out and setting: the same measure for `Nc1c(Br)cc([N+](=O)[O-])cc1[N+](=O)[O-]`: “inactive”; for `COC[C@@H](NC(C)=O)C(=O)NCc1ccccc1`: “inactive”; for `COc1cc(OC)nc(NC(=O)NS(=O)(=O)c2ncccc2C(=O)N(C)C)n1`: “inactive”.
Same read-out and setting: to `OCC(Br)CBr` (stereo not drawn) belongs “inactive”.
With `c1ccc(C2CO2)cc1` (stereo not drawn), the Potency result was “inactive”.
Same read-out and setting: to `CCN(C)N=O` belongs “inactive”; to `C=CC(=O)OCCO`, “inactive”; to `CCOP(OCC)OCC`, “inactive”.
Still for that read-out and setting: the same measure for `CC(=O)C1CCOC1=O` (stereo not drawn): “inactive”; for `C#CCOC(=O)/C=C(C)/C=C/CC(C)CCCC(C)C` (stereo not drawn): “inactive”.
Regarding `CCN(CC)C1CCCCC1`, the Potency result is “inactive”.
On to `CCCCC(CC)COC(=O)c1ccc(C(=O)OCC(CC)CCCC)c(C(=O)OCC(CC)CCCC)c1` (stereo not drawn), for which the Potency entry is “inactive”.
For the compound `O=C(CCl)CCl`, the Potency entry was “inactive”.
In the case of `CCCCN=C=O`, the Potency entry is “inactive”.
Take `COc1nc(NC(C)C)nc(NC(C)C)n1`: the Potency entry is “inactive”.
Regarding `CCOc1cc(C=O)ccc1O`, the Potency entry is “inactive”.
On the same count and under the same terms, the same measure for `Cl/C=C\CCl`: “inactive”; for `C=CC(=O)NC(C)(C)CC(C)=O`: “inactive”.
Same read-out and setting: to `Cc1ccc(N)cc1C` belongs “inactive”.
The same measure, in the same setting: to `CC(C)(Cl)Cl` belongs “inactive”; to `CCOS(C)(=O)=O`, “inactive”.
For the compound `O=C([O-])c1ccccn1.O=C([O-])c1ccccn1.O=C([O-])c1ccccn1.[Cr+3]`, the Potency entry was “inactive”.
Regarding `BrCCc1ccccc1`, the Potency result is “inactive”.
On the same count and under the same terms, the same measure for `COCC(=O)N(c1c(C)cccc1C)[C@H](C)C(=O)OC`: “inactive”.
As to `CN(C)C(=O)C(c1ccccc1)c1ccccc1`, the Potency result was “inactive”.
Same read-out and setting: to `CN(CCCC(=O)c1cccnc1)N=O` belongs “inactive”; to `COC(=O)[C@@H](N)CCCN/C(N)=N/[N+](=O)[O-]`, “inactive”; to `CC[N+](=O)[O-]`, “inactive”.
In the case of `CCCCCCC1CCOC1=O` (stereo not drawn), the Potency entry was “inactive”.
Take `O=[N+]([O-])c1ccccc1O`: the Potency result was “inactive”.

The record behind these values is PubChem BioAssay (Tox21).
